An excerpt weighted towards active compounds, which were near 7.3% of everything screened.
IP6K1 inhibitor – inhibitors of human IP6K1; Q92551; actives 0.81% (n = 140,000); activity change, % (series mostly up to about 58 µM); IP6K1 kinase, ADP-Glo luminescence, 2 h; active compounds read low; in the data active means activity change below about -25%
Target sequence (Q92551 whole entry, looked up): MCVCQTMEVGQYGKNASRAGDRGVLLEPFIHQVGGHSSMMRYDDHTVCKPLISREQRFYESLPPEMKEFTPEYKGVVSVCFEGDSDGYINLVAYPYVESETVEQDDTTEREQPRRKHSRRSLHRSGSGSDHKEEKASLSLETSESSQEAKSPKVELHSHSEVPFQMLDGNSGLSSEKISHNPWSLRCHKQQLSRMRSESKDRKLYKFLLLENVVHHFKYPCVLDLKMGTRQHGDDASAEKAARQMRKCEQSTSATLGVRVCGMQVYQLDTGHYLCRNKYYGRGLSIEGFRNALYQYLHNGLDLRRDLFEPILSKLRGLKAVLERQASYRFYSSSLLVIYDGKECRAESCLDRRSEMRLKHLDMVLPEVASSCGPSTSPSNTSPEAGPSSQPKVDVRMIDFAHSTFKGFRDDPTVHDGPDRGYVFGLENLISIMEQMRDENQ
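ADP-Glo luminescence measures ADP made by human IP6K1 during a 2 h RT reaction with ATP/IP6 (mix at 1.3 mM/130 uM); top library doses 57.5 and 19.1 uM final.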
SNCA expr inhib – SNCA gene expression inhibition; HEK-293 SNCA-luciferase knock-in, luminescence, 24 h; Potency, µM (doses to about 57.2 µM), inactives show at the top dose activity change, negative = inhibition, usual class: inhibitors; actives 0.17% (n = 140,000);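 further: potency means the concentration at half of the fitted maximal effect; plate controls were DMSO cells for no effect and cell-free wells for full effect; nearly all actives have a fitted effect of over 45% in size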
Luciferase inh – inhibitors of firefly (Photinus pyralis) luciferase | AID 1347043 | Potency, µM (titrated, usually from 115 µM), usual class: inhibitors | actives 2.5% (n = 76,000) | purified P. pyralis luciferase, luminescence, biochemical; further: potency means the concentration at half of the fitted maximal effect; nearly all actives have a fitted effect of over 65% in size
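Cell-free enzyme assay, 10nM P. pyralis luciferase, luciferin and ATP each at 10uM. Inhibition profiled over a 6-point titration, read as luminescence.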
HEK cytotox – HEK 293 cell cytotoxicity; actives 6.6% (n = 94,000); HEK 293 viability, ATP luminescence (CellTiter-Glo), 48-72 h; Potency, µM (doses to about 115 µM), inactives show at the top dose activity change, negative = cytotoxicity, usual class: inhibitors; further: potency means the concentration at half of the fitted maximal effect; nearly all actives have a fitted effect of over 60% in size
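Cells seeded first (HEK 293, 250 cells/well), then compound added by pintool. Incubation ran 48 or 72 hr at 37 degree Celsius. CellTiter-Glo was added and luminescence imaged after 10 min at room temperature.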
SNCA viab count – reduces viability of HEK-293 SNCA reporter cells. HEK-293-SNCA-luc viability, GF-AFC fluorescence, 24 h. Potency, µM (doses to about 57.1 µM), for inactives: at the top dose activity change, negative = cytotoxicity, most hits filed as cytotoxic. actives 0.12% (n = 150,000);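 further: potency means the concentration at half of the fitted maximal effect; 0% = DMSO-treated cells and -100% = medium-only wells without cells; nearly all actives have a fitted effect of over 30% in size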
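HEK-293-SNCA-luc cells (1500/well) plated 24 h, then exposed 24 h to a dilution series; GF-AFC added 30 min at 37C, fluorescence 405/540 nm; normalised to medium-only and DMSO wells, Hill fit.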
3T3 cytotox – NIH 3T3 cell cytotoxicity | NIH 3T3 viability, CellTiter-Glo ATP luminescence, 48-72 h | Potency, µM (doses to about 96.7 µM), for the others: at the highest dose activity change, negative = cytotoxicity, actives largely listed as inhibitors | actives 4.3% (n = 94,000) | AID 1345082; further: potency means the concentration at half of the fitted maximal effect; nearly all actives have a fitted effect of over 55% in size
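ATP-dependent luminescence (CellTiter-Glo) served as the viability signal for NIH 3T3 cells treated with compound for 48 or 72 hr at 37 °C.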
Starred values were filed as active, the others as inactive; [ ] = dose if it differs, or a comment. Unless noted, the call rests on the fitted dose curve; in most records, active means well fitted curve in the direction sought with a large enough effect; inconclusive means small, poorly fitted or top-dose-only effect, or another doubt; inactive means no such curve, though single readings can be large; an effect the other way counts as inactive or inconclusive. Unless noted, on the % scale 0 is the no-effect control and ±100 the full control effect.

How did Cc1nn(-c2ccccc2)c2c1C(C)N(CC1CN(Cc3cccc(C(F)(F)F)c3)C1)C2=O (configuration not stated) do in these assays?
IP6K1 inhibitor: 4; HEK cytotox: 28µM*; 3T3 cytotox: inconclusive

What do the screens show for `CCC(c1cccs1)N1C(=O)[C@H]2CN(S(=O)(=O)c3cccc(Cl)c3)C[C@H]2C1=O` (some centres not stated)?
IP6K1 inhibitor: -12; SNCA expr inhib: -18%; Luciferase inh: inactive; HEK cytotox: -15%; SNCA viab count: 3%; 3T3 cytotox: -23%

Results for O=C(NCCc1ccncc1)c1cccc2c1CCN2C(=O)Nc1ccc(F)cc1 ?
IP6K1 inhibitor: 1; SNCA expr inhib: inconclusive; Luciferase inh: 0.25µM*; HEK cytotox: inconclusive; SNCA viab count: -7%; 3T3 cytotox: inconclusive

Results for Oc1ccccc1CN1C[C@H](O)C[C@H]1c1nc(-c2ccc3c(c2)OCO3)no1 ?
IP6K1 inhibitor: 3; SNCA expr inhib: 106%[87.6 µM]; Luciferase inh: inconclusive; HEK cytotox: -20%[172 µM]; SNCA viab count: -22%[87.6 µM]; 3T3 cytotox: -17%[138 µM]

Results for CC1=C[C@@H](CNC(=O)c2cncnc2)[C@H](C(C)C)C[C@H]1Cc1nnc(-c2ccccc2F)o1 ?
IP6K1 inhibitor: -1; SNCA expr inhib: -16%; Luciferase inh: inactive; HEK cytotox: inconclusive; SNCA viab count: inconclusive; 3T3 cytotox: inconclusive

Results for O=C(C[C@@H]1CCNC[C@@H]1Cc1cc(CC2CCCCC2)on1)NC1CC1 ?
IP6K1 inhibitor: 8; SNCA expr inhib: 25%[87.6 µM]; Luciferase inh: inactive; HEK cytotox: inactive; SNCA viab count: 5%[87.6 µM]; 3T3 cytotox: inconclusive

What do the screens show for `c1ccc(-c2ccc(N3CC4(CCNCC4)C3)cc2)cc1`?
SNCA expr inhib: inconclusive; SNCA viab count: 32µM*

How did COC(=O)[C@@H]1Cc2c([nH]c3ccccc23)[C@H]2C[C@@H](NCCO)C[C@@H](c3ccc(F)cc3)N21 do in these assays?
IP6K1 inhibitor: -9; SNCA expr inhib: -6%; Luciferase inh: inactive; HEK cytotox: 28µM*; SNCA viab count: -8%; 3T3 cytotox: 28µM*

What do the screens show for `O=C(C1CCCC1)N1CC2(CCN(Cc3ccccn3)CC2)Cc2ccccc21`?
IP6K1 inhibitor: 26; SNCA expr inhib: -7%[87.6 µM]; HEK cytotox: 100µM*; SNCA viab count: -25%[87.6 µM]; 3T3 cytotox: inconclusive

How did COc1cccc(-c2ccc(CN3CCCC3C(=O)NC3CCC3)cc2)c1 (configuration not stated) do in these assays?
IP6K1 inhibitor: -5; SNCA expr inhib: 20%; HEK cytotox: inconclusive; SNCA viab count: -8%; 3T3 cytotox: inconclusive

What do the screens show for `CC(C)(C)CC(=O)N1CCN(c2nc(-c3ccccc3)nc3c2CCC3)CC1`?
IP6K1 inhibitor: 9; SNCA expr inhib: inconclusive; Luciferase inh: inactive; HEK cytotox: 0%; SNCA viab count: -19%; 3T3 cytotox: 5%

Results for Cc1ccc(NC(=O)N2CCc3c(c4ccccc4n3C)C2)cc1C ?
IP6K1 inhibitor: -2; SNCA expr inhib: -23%; Luciferase inh: inconclusive; HEK cytotox: 45µM*; SNCA viab count: 4%; 3T3 cytotox: inconclusive

What do the screens show for `COc1cc(Nc2nc(-c3cccc(OC)c3OC)no2)cc(OC)c1OC`?
IP6K1 inhibitor: 0; SNCA expr inhib: 91%; Luciferase inh: inactive; HEK cytotox: inconclusive; SNCA viab count: -8%; 3T3 cytotox: inconclusive

Results for O=C(c1ccc2c(c1)OCO2)N1CCC2(CC1)N=C(c1ccccc1)NO2 ?
IP6K1 inhibitor: -8; SNCA expr inhib: 40%; Luciferase inh: 40µM*; HEK cytotox: -9%; SNCA viab count: 8%; 3T3 cytotox: -20%

How did Cc1ccc(NC(=O)c2nc3sccn3c2-c2ccncc2)cc1 do in these assays?
IP6K1 inhibitor: 11; SNCA expr inhib: 20%[87.6 µM]; HEK cytotox: 112µM*; SNCA viab count: -24%[87.6 µM]; 3T3 cytotox: inconclusive
